# The sample as a whole holds a higher share of the strongest signals than the screen did.
# B1: Flo11 (Saccharomyces cerevisiae), P08640 (protein)
# chain: MQRPFLLAYLVLSLLFNSALGFPTALVPRGSSEGTSCNSIVNGCPNLDFNWHMDQQNIMQYTLDVTSVSWVQDNTYQITIHVKGKENIDLKYLWSLKIIGVTGPKGTVQLYGYNENTYLIDNPTDFTATFEVYATQDVNSCQVWMPNFQIQFEYLQGSAAQYASSWQWGTTSFDLSTGCNNYDNQGHSQTDFPGFYWNIDCDNNCGGTKSSTTTSSTSESSTTTSSTSESSTTTSSTSESSTTTSSTSESSTSSSTTAPATPTTTSCTKEKPTPPTTTSCTKEKPTPPHHDTTPCTKKKTTTSKTCTKKTTTPVPTPSSSTTESSSAPVPTPSSSTTESSSAPVTSSTTESSSAPVPTPSSSTTESSSAPVTSSTTESSSAPVTSSTTESSSAPVPTPSSSTTESSSAPVTSSTTESSSAPVTSSTTESSSAPVTSSTTESSSAPVTSSTTESSSAPVPTPSSSTTESSSAPVTSSTTESSSAPVPTPSSSTTESSSAPVTSSTTESSSAPVPTPSSSTTESSSAPAPTPSSSTTESSSAPVTSSTTESSSAPVPTPSSSTTESSSTPVTSSTTESSSAPVPTPSSSTTESSSAPVPTPSSSTTESSSAPAPTPSSSTTESSSAPVTSSTTESSSAPVPTPSSSTTESSSAPVPTPSSSTTESSSAPVPTPSSSTTESSSAPVTSSTTESSSAPVTSSTTESSSAPVPTPSSSTTESSSAPVPTPSSSTTESSSAPVPTPSSSTTESSSAPVTSSTTESSSAPVPTPSSSTTESSSAPVPTPSSSTTESSSAPVPTPSSSTTESSVAPVPTPSSSSNITSSAPSSTPFSSSTESSSVPVPTPSSSTTESSSAPVSSSTTESSVAPVPTPSSSSNITSSAPSSIPFSSTTESFSTGTTVTPSSSKYPGSQTETSVSSTTETTIVPTKTTTSVTTPSTTTITTTVCSTGTNSAGETTSGCSPKTVTTTVPTTTTTSVTTSSTTTITTTVCSTGTNSAGETTSGCSPKTITTTVPCSTSPSETASESTTTSPTTPVTTVVSTTVVTTEYSTSTKPGGEITTTFVTKNIPTTYLTTIAPTPSVTTVTNFTPTTITTTVCSTGTNSAGETTSGCSPKTVTTTVPCSTGTGEYTTEATTLVTTAVTTTVVTTESSTGTNSAGKTTTGYTTKSVPTTYVTTLAPSAPVTPATNAVPTTITTTECSAATNAAGETTSVCSAKTIVSSASAGENTAPSATTPVTTAIPTTVITTESSVGTNSAGETTTGYTTKSIPTTYITTLIPGSNGAKNYETVATATNPISIKTTSQLATTASASSVAPVVTSPSLTGPLQSASGSAVATYSVPSISSTYQGAANIKVLGNFMWLLLALPVVF
# Assays:
# Assay in all cases: glycan array binding signal (z-score within array); higher = stronger binding
# Settings in all cases: glycan notation: IUPAC condensed, linker removed
# [1] = biological target: Fuc(a1-2)Gal(b1-3)GalNAc(b1-3)Gal
# Procedure, shortened: (§1)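 The binding signal is a Z-score computed within each array. Data were drawn from 3228 arrays in the Consortium for Functional Glycomics database, restricted to those with a known protein sequence. Scores were averaged over arrays of the same protein sequence at different concentrations or buffers, and over linkers, and negative values can be taken as non-binding.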
# [2] = biological target: Fuc(a1-2)Gal(b1-3)GlcNAc(b1-2)Man(a1-3)[Fuc(a1-2)Gal(b1-3)GlcNAc(b1-2)Man(a1-6)]Man(b1-4)GlcNAc(b1-4)[Fuc(a1-6)]GlcNAc
# Procedure, shortened: as §1
# [3] = biological target: Fuc(a1-2)Gal(b1-4)GlcNAc(b1-3)GalNAc
# Procedure, shortened: as §1
# [4] = biological target: Fuc(a1-2)Gal(b1-4)[Fuc(a1-3)]GlcNAc(b1-3)GalNAc
# Procedure, shortened: as §1
# [5] = biological target: Fuc(a1-2)[Gal(a1-3)]Gal(b1-3)GlcNAc
# Procedure, shortened: as §1
# [6] = biological target: Fuc(a1-2)[Gal(a1-3)]Gal(b1-3)GlcNAc(b1-2)Man(a1-3)[Fuc(a1-2)[Gal(a1-3)]Gal(b1-3)GlcNAc(b1-2)Man(a1-6)]Man(b1-4)GlcNAc(b1-4)GlcNAc
# Procedure, shortened: as §1
# [7] = biological target: Fuc(a1-2)[Gal(a1-3)]Gal(b1-4)[Fuc(a1-3)]Glc
# Procedure, shortened: as §1
# [8] = biological target: Fuc(a1-2)[GalNAc(a1-3)]Gal(b1-4)GlcNAc
# Procedure, shortened: as §1
# Fuc(a1-4)GlcNAc = biological target: Fuc(a1-4)GlcNAc
# Procedure, shortened: as §1
# [9] = biological target: Gal(a1-3)Gal(b1-3)GlcNAc(b1-2)Man(a1-3)[Gal(a1-3)Gal(b1-3)GlcNAc(b1-2)Man(a1-6)]Man(b1-4)GlcNAc(b1-4)GlcNAc
# Procedure, shortened: as §1
# [10] = biological target: Gal(a1-3)Gal(b1-3)[Fuc(a1-4)]GlcNAc(b1-2)Man(a1-3)[Gal(a1-3)Gal(b1-3)[Fuc(a1-4)]GlcNAc(b1-2)Man(a1-6)]Man(b1-4)GlcNAc(b1-4)GlcNAc
# Procedure, shortened: as §1
# Gal(a1-4)GlcNAc = biological target: Gal(a1-4)GlcNAc
# Procedure, shortened: as §1
# Gal(a1-6)Glc = biological target: Gal(a1-6)Glc
# Procedure, shortened: as §1
# Gal(b1-3)Gal(b1-4)GlcNAc = biological target: Gal(b1-3)Gal(b1-4)GlcNAc
# Procedure, shortened: as §1
# [11] = biological target: Gal(b1-3)[Fuc(a1-4)]GlcNAc(b1-2)Man(a1-3)[Gal(b1-3)[Fuc(a1-4)]GlcNAc(b1-2)Man(a1-6)]Man(b1-4)GlcNAc(b1-4)GlcNAc
# Procedure, shortened: as §1
# [12] = biological target: Gal(b1-3)[Fuc(a1-4)]GlcNAc(b1-3)Gal(b1-3)[Fuc(a1-4)]GlcNAc
# Procedure, shortened: as §1
# [13] = biological target: Gal(b1-3)[GlcNAc(b1-6)]GalNAc
# Procedure, shortened: as §1
# [14] = biological target: Gal(b1-4)GlcNAc(b1-3)Gal(b1-4)[Fuc(a1-3)GlcNAc(b1-6)]Gal(b1-4)Glc
# Procedure, shortened: as §1
# Gal3S(b1-4)Glc = biological target: Gal3S(b1-4)Glc
# Procedure, shortened: as §1
# Gal6S(b1-4)GlcNAc6S = biological target: Gal6S(b1-4)GlcNAc6S
# Procedure, shortened: as §1
# GalNAc(b1-3)GalNAc = biological target: GalNAc(b1-3)GalNAc
# Procedure, shortened: as §1
# [15] = biological target: GalNAc(b1-4)GlcNAc(b1-2)Man(a1-3)[GalNAc(b1-4)GlcNAc(b1-2)Man(a1-6)]Man(b1-4)GlcNAc(b1-4)GlcNAc
# Procedure, shortened: as §1
# [16] = biological target: GlcNAc(a1-4)Gal(b1-4)GlcNAc(b1-3)Gal(b1-4)GlcNAc
# Procedure, shortened: as §1
# [17] = biological target: GlcNAc(a1-4)Gal(b1-4)GlcNAc(b1-3)Gal(b1-4)[Fuc(a1-3)]GlcNAc(b1-3)Gal(b1-4)[Fuc(a1-3)]GlcNAc
# Procedure, shortened: as §1
# [18] = biological target: GlcNAc(b1-2)Man(a1-3)[GlcNAc(b1-2)Man(a1-6)]Man(b1-4)GlcNAc(b1-4)[Fuc(a1-6)]GlcNAc
# Procedure, shortened: as §1
# [19] = biological target: GlcNAc(b1-2)[GlcNAc(b1-4)]Man(a1-3)[GlcNAc(b1-4)][GlcNAc(b1-2)[GlcNAc(b1-6)]Man(a1-6)]Man(b1-4)GlcNAc(b1-4)GlcNAc
# Procedure, shortened: as §1
# GlcNAc(b1-4)GlcNAc = biological target: GlcNAc(b1-4)GlcNAc
# Procedure, shortened: as §1
# [20] = biological target: Man(a1-2)Man(a1-2)Man(a1-3)Man
# Procedure, shortened: as §1
# [21] = biological target: Man(a1-2)Man(a1-3)[Man(a1-2)Man(a1-6)]Man
# Procedure, shortened: as §1
# [22] = biological target: Man(a1-2)Man(a1-6)[Man(a1-3)]Man(a1-6)[Man(a1-2)Man(a1-2)Man(a1-3)]Man(b1-4)GlcNAc(b1-4)GlcNAc
# Procedure, shortened: as §1
binder,measurement,setting,value
B1,glycan array binding signal (z-score),[1],4.03
same,glycan array binding signal (z-score),[2],0.319
same,glycan array binding signal (z-score),[3],1.35
same,glycan array binding signal (z-score),[4],5.39
same,glycan array binding signal (z-score),[5],-0.315
same,glycan array binding signal (z-score),[6],-0.389
same,glycan array binding signal (z-score),[7],-0.826
same,glycan array binding signal (z-score),[8],-0.692
same,glycan array binding signal (z-score),Fuc(a1-4)GlcNAc,0.442
same,glycan array binding signal (z-score),[9],0.723
same,glycan array binding signal (z-score),[10],0.122
same,glycan array binding signal (z-score),Gal(a1-4)GlcNAc,-0.72
same,glycan array binding signal (z-score),Gal(a1-6)Glc,-0.453
same,glycan array binding signal (z-score),Gal(b1-3)Gal(b1-4)GlcNAc,0.164
same,glycan array binding signal (z-score),[11],-0.241
same,glycan array binding signal (z-score),[12],-0.512
same,glycan array binding signal (z-score),[13],-1.34
same,glycan array binding signal (z-score),[14],-1.05
same,glycan array binding signal (z-score),Gal3S(b1-4)Glc,0.09
same,glycan array binding signal (z-score),Gal6S(b1-4)GlcNAc6S,0.193
same,glycan array binding signal (z-score),GalNAc(b1-3)GalNAc,-0.184
same,glycan array binding signal (z-score),[15],0.79
same,glycan array binding signal (z-score),[16],6.8
same,glycan array binding signal (z-score),[17],3.01
same,glycan array binding signal (z-score),[18],3.49
same,glycan array binding signal (z-score),[19],0.283
same,glycan array binding signal (z-score),GlcNAc(b1-4)GlcNAc,-0.781
same,glycan array binding signal (z-score),[20],7.09
same,glycan array binding signal (z-score),[21],-0.669
same,glycan array binding signal (z-score),[22],-1.08

# — the supplement of paper PMC8728848
